Measured values as given in PubChem BioAssay (NCI).
The panel holds about 83,000 compounds, 20% with a hit somewhere; the sample as a whole holds those more often.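 The test compound was applied at a single concentration to cells in 96-well plates for 48 hours, and percent growth was recorded.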 Unmarked numbers belong to inactive results. Active and inactive are the calls of the source. How the source made its calls: active means growth percent below 10; inactive means the rest.

Assays:
Assay in all cases: NCI-60 one-dose screen, 48 h (100 = growth as untreated, 0 = no growth, -100 = all killed)
Conditions in all cases: 10 µM unless noted
NCI-H23 lung = test system: NCI-H23 lung
NCI-H226 lung = test system: NCI-H226 lung
NCI-H322M lung = test system: NCI-H322M lung
HOP-62 NSCLC = test system: HOP-62 NSCLC
NCI-H460 lung = test system: NCI-H460 lung
HOP-92 NSCLC = test system: HOP-92 NSCLC
NCI-H522 lung = test system: NCI-H522 lung
A549/ATCC NSCLC = test system: A549/ATCC NSCLC
786-0 renal = test system: 786-0 renal
COLO 205 colon = test system: COLO 205 colon

CCN1C(=O)N(CC)C2C1NN=c1s/c(=C\c3ccccc3)c(=O)n12 (stereo not given)
growth (NCI-H23 lung): 25.6% | growth (NCI-H226 lung): 59.1% | growth (NCI-H322M lung): 42.6% | growth (HOP-62 NSCLC): 38.2% | growth (NCI-H460 lung): 4.35% (active) | growth (HOP-92 NSCLC): 27.3% | growth (NCI-H522 lung): -8.72% (active) | growth (A549/ATCC NSCLC): 7.65% (active) | growth (786-0 renal): 25.1% | growth (COLO 205 colon): -2.49% (active)

CN(C)CCOc1ccc(/C(=C(/CCCCCCCCCC[P+](c2ccccc2)(c2ccccc2)c2ccccc2)c2ccccc2)c2ccccc2)cc1
growth (NCI-H23 lung): -83.2% (active) | growth (NCI-H226 lung): -53.2% (active) | growth (NCI-H322M lung): -96.6% (active) | growth (HOP-62 NSCLC): -66% (active) | growth (NCI-H460 lung): -79.2% (active) | growth (HOP-92 NSCLC): -84.3% (active) | growth (NCI-H522 lung): -75.1% (active) | growth (A549/ATCC NSCLC): -64.3% (active) | growth (786-0 renal): -76.6% (active) | growth (COLO 205 colon): -64% (active)

Cc1c2ccncc2c(C)c2c1c1ccccc1n2CCCCCC(=O)O
growth (NCI-H23 lung): 84.7% | growth (NCI-H226 lung): 75.6% | growth (NCI-H322M lung): 96.1% | growth (HOP-62 NSCLC): 83% | growth (NCI-H460 lung): 97.1% | growth (HOP-92 NSCLC): 80.6% | growth (NCI-H522 lung): 101% | growth (A549/ATCC NSCLC): 89.8% | growth (786-0 renal): 103% | growth (COLO 205 colon): 109%

O=c1n(C2OC(CO)C(O)C2O)ccc2nccn12 (stereo not given)
growth (NCI-H23 lung): 113% | growth (NCI-H226 lung): 110% | growth (NCI-H322M lung): 114% | growth (HOP-62 NSCLC): 127% | growth (NCI-H460 lung): 99.9% | growth (HOP-92 NSCLC): 105% | growth (NCI-H522 lung): 116% | growth (A549/ATCC NSCLC): 96% | growth (786-0 renal): 103% | growth (COLO 205 colon): 126%

COc1cccc2cc(N(C)c3nc(C)nc4c3CCC4)ccc12
growth (NCI-H23 lung): 22.4% | growth (NCI-H226 lung): 25.8% | growth (NCI-H322M lung): 59.1% | growth (HOP-62 NSCLC): 14.7% | growth (NCI-H460 lung): 6.85% (active) | growth (HOP-92 NSCLC): 0.483% (active) | growth (NCI-H522 lung): -16.9% (active) | growth (A549/ATCC NSCLC): 14.8% | growth (786-0 renal): 3.77% (active) | growth (COLO 205 colon): -66.4% (active)

O=S(=O)(c1ccc(NCSc2nc3ccccc3s2)cc1)c1ccc(NCSc2nc3ccccc3s2)cc1
growth (NCI-H23 lung): 102% | growth (NCI-H226 lung): 87.8% | growth (NCI-H322M lung): 103% | growth (HOP-62 NSCLC): 66.4% | growth (NCI-H460 lung): 104% | growth (HOP-92 NSCLC): 70.7% | growth (NCI-H522 lung): 69.7% | growth (A549/ATCC NSCLC): 91.1% | growth (786-0 renal): 99.6% | growth (COLO 205 colon): 97.1%

C=C1C(=O)O[C@H]2[C@H]1CC/C(CNC(=O)/C=C/c1cc(OC)c(OC)c(OC)c1)=C\CC[C@@]1(C)O[C@@H]21
growth (NCI-H23 lung): -31.3% (active) | growth (NCI-H226 lung): -61.8% (active) | growth (NCI-H322M lung): 60% | growth (HOP-62 NSCLC): 26% | growth (NCI-H460 lung): 82.3% | growth (HOP-92 NSCLC): -36% (active) | growth (NCI-H522 lung): -93.5% (active) | growth (A549/ATCC NSCLC): 40% | growth (786-0 renal): -68.5% (active) | growth (COLO 205 colon): -86.5% (active)

Fc1ccc(/C=C/c2cc(/C=C/c3ccc(F)cc3)n(-c3cc(F)cc(F)c3)n2)cc1
growth (NCI-H23 lung): 98.3% | growth (NCI-H226 lung): 109% | growth (NCI-H322M lung): 86.5% | growth (HOP-62 NSCLC): 96% | growth (NCI-H460 lung): 107% | growth (HOP-92 NSCLC): 83% | growth (NCI-H522 lung): 61.7% | growth (A549/ATCC NSCLC): 90.8% | growth (786-0 renal): 77.4% | growth (COLO 205 colon): 119%

COC(=O)c1cc(-c2ccc(OC)c(OC)c2)[nH]c1N/N=C/c1c(Cl)cccc1Cl
growth (NCI-H23 lung): 40.7% | growth (NCI-H226 lung): 62.4% | growth (NCI-H322M lung): 55.1% | growth (HOP-62 NSCLC): -7.06% (active) | growth (NCI-H460 lung): 14.6% | growth (HOP-92 NSCLC): 52.7% | growth (NCI-H522 lung): 13.7% | growth (A549/ATCC NSCLC): 43% | growth (786-0 renal): 8.47% (active) | growth (COLO 205 colon): 28%

O=C(NS(=O)(=O)c1ccccc1)n1cc(-c2ccncc2)c(-c2cc(O)cc(Cl)c2)n1
growth (NCI-H23 lung): 104% | growth (NCI-H226 lung): 104% | growth (NCI-H322M lung): 108% | growth (HOP-62 NSCLC): 115% | growth (NCI-H460 lung): 111% | growth (HOP-92 NSCLC): 103% | growth (NCI-H522 lung): 76.1% | growth (A549/ATCC NSCLC): 97.5% | growth (786-0 renal): 98% | growth (COLO 205 colon): 114%

CC(CN)[C@@H]1CC[C@]2(CO)CC[C@]3(C)[C@H](CC[C@@H]4[C@@]5(C)CCC(NCCO)C(C)(C)[C@@H]5CC[C@]43C)[C@@H]12 (stereo not given in full)
growth (NCI-H23 lung): 89.6% | growth (NCI-H226 lung): 95.8% | growth (NCI-H322M lung): 86.8% | growth (HOP-62 NSCLC): 86.6% | growth (NCI-H460 lung): 4.46% (active) | growth (HOP-92 NSCLC): 61.6% | growth (NCI-H522 lung): 59.3% | growth (A549/ATCC NSCLC): 59.2% | growth (786-0 renal): 59.2% | growth (COLO 205 colon): 67.5%

Cc1c(CC(=O)Nc2ccccc2)nnn1-c1ccccc1
growth (NCI-H23 lung): 100% | growth (NCI-H226 lung): 109% | growth (NCI-H322M lung): 105% | growth (HOP-62 NSCLC): 108% | growth (NCI-H460 lung): 106% | growth (HOP-92 NSCLC): 108% | growth (NCI-H522 lung): 93.4% | growth (A549/ATCC NSCLC): 107% | growth (786-0 renal): 107% | growth (COLO 205 colon): 112%

O=C(O)/C=C/c1cn(-c2ccccc2)nc1-c1ccc(F)cc1
growth (NCI-H23 lung): 96.2% | growth (NCI-H226 lung): 95.1% | growth (NCI-H322M lung): 87% | growth (HOP-62 NSCLC): 81.7% | growth (NCI-H460 lung): 101% | growth (HOP-92 NSCLC): 84.3% | growth (NCI-H522 lung): 98.2% | growth (A549/ATCC NSCLC): 82.2% | growth (786-0 renal): 96.1% | growth (COLO 205 colon): 104%

O=C(OCC(O)C(=O)NC12CC3CC(CC(C3)C1)C2)c1cccc(Br)c1 (stereo not given)
growth (NCI-H23 lung): 103% | growth (NCI-H226 lung): 97.5% | growth (NCI-H322M lung): 102% | growth (HOP-62 NSCLC): 96.9% | growth (NCI-H460 lung): 108% | growth (HOP-92 NSCLC): 90.1% | growth (NCI-H522 lung): 91.9% | growth (A549/ATCC NSCLC): 91.9% | growth (786-0 renal): 102% | growth (COLO 205 colon): 105%

COc1ccc(CNc2ccc3nc(CCC4CCCCC4)[nH]c3c2)cc1
growth (NCI-H23 lung): 77.5% | growth (NCI-H226 lung): 73.8% | growth (NCI-H322M lung): 91.2% | growth (HOP-62 NSCLC): 75.8% | growth (NCI-H460 lung): 88.6% | growth (HOP-92 NSCLC): 38.3% | growth (NCI-H522 lung): 67.1% | growth (A549/ATCC NSCLC): 80.2% | growth (786-0 renal): 62.7% | growth (COLO 205 colon): -23.9% (active)

CCN1C(=O)N(CC)C2C1NN=c1s/c(=C\c3ccc(F)cc3)c(=O)n12 (stereo not given)
growth (NCI-H23 lung): 39.3% | growth (NCI-H226 lung): 63.4% | growth (NCI-H322M lung): 44.2% | growth (HOP-62 NSCLC): 39.3% | growth (NCI-H460 lung): 5.08% (active) | growth (HOP-92 NSCLC): 43.6% | growth (NCI-H522 lung): -5.22% (active) | growth (A549/ATCC NSCLC): 15.5% | growth (786-0 renal): 35% | growth (COLO 205 colon): 5.08% (active)

COc1nc2ccccc2cc1/C=[N+](\[O-])c1ccccc1
growth (NCI-H23 lung): 75.4% | growth (NCI-H226 lung): 69.5% | growth (NCI-H322M lung): 86.5% | growth (HOP-62 NSCLC): 80.4% | growth (NCI-H460 lung): 99.6% | growth (HOP-92 NSCLC): 64.4% | growth (NCI-H522 lung): 82.7% | growth (A549/ATCC NSCLC): 94.8% | growth (786-0 renal): 102% | growth (COLO 205 colon): 108%

CN1C(=O)N(C)C2C1NN=c1s/c(=C\c3ccc(F)cc3)c(=O)n12 (stereo not given)
growth (NCI-H23 lung): 50.8% | growth (NCI-H226 lung): 62.9% | growth (NCI-H322M lung): 53.6% | growth (HOP-62 NSCLC): 46.7% | growth (NCI-H460 lung): 13% | growth (HOP-92 NSCLC): 47% | growth (NCI-H522 lung): 2.08% (active) | growth (A549/ATCC NSCLC): 24.8% | growth (786-0 renal): 40.7% | growth (COLO 205 colon): 12.5%

Cn1ccnc1C(=O)/C=C/c1ccc(C(=O)Nc2c(F)c(F)c(F)c(F)c2F)cc1
growth (NCI-H23 lung): -28.5% (active) | growth (NCI-H226 lung): 13% | growth (NCI-H322M lung): 6.92% (active) | growth (HOP-62 NSCLC): 1.97% (active) | growth (NCI-H460 lung): -41% (active) | growth (HOP-92 NSCLC): 49.7% | growth (NCI-H522 lung): 4.29% (active) | growth (A549/ATCC NSCLC): 6.57% (active) | growth (786-0 renal): -34.6% (active) | growth (COLO 205 colon): -24.2% (active)

O=C1c2ccccc2-c2c1c1ccncc1c(=O)n2CCCn1ccnc1
growth (NCI-H23 lung): 51.8% | growth (NCI-H226 lung): 54.4% | growth (NCI-H322M lung): 83.8% | growth (HOP-62 NSCLC): 39.9% | growth (NCI-H460 lung): 21.8% | growth (HOP-92 NSCLC): 78.5% | growth (NCI-H522 lung): 29.6% | growth (A549/ATCC NSCLC): 56.3% | growth (786-0 renal): 55.4% | growth (COLO 205 colon): 56.4%

Cn1ccnc1C(=O)/C=C/c1ccc(C(=O)Nc2ccccc2F)cc1
growth (NCI-H23 lung): 27.4% | growth (NCI-H226 lung): 50.7% | growth (NCI-H322M lung): 14.6% | growth (HOP-62 NSCLC): 3.72% (active) | growth (NCI-H460 lung): -0.603% (active) | growth (HOP-92 NSCLC): 16.2% | growth (NCI-H522 lung): 39.7% | growth (A549/ATCC NSCLC): 17.1% | growth (786-0 renal): 18.5% | growth (COLO 205 colon): 32.7%

COc1ccc(-c2nc3cc(C(=O)NC4CCCCC4)ccc3n2C2CCCCC2)cc1
growth (NCI-H23 lung): 92.5% | growth (NCI-H226 lung): 115% | growth (NCI-H322M lung): 85.8% | growth (HOP-62 NSCLC): 101% | growth (NCI-H460 lung): 86.2% | growth (HOP-92 NSCLC): 121% | growth (NCI-H522 lung): 73.5% | growth (A549/ATCC NSCLC): 89.4% | growth (786-0 renal): 88.3% | growth (COLO 205 colon): 73.6%
